Among all 5,500 compounds or so, about 2,000 (36%) were called active. Another 18% or so got no clear call; they are omitted. No stated cut-off is given here; in the data, active means normalized growth mostly below about 0.91 (no sharp cut-off); inconclusive means no clear call, values can overlap the other calls; inactive means mostly above about 0.92. The list shows a part of the results.
Test: chemical genetic growth profiling, strain panel (AID 1159580);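 further: tested at 20 µM; growth read once vehicle control cultures reached saturation at 30 °C; 1 = growth at the plate median or of vehicle wells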
Conditions: S. cerevisiae deletion strains, growth OD

Measured: normalized growth

CCOc1ccc2nc3cc(N)ccc3c(N)c2c1
inactive: locus YBR171W, strain sec66, stronger effect = lower value 1.07 | locus YDL005C, strain med2, stronger effect = lower value 0.981 | locus YDR001C, strain nth1, stronger effect = lower value 0.94 | locus YDR137W, strain rgp1, stronger effect = lower value 0.985 | locus YDR159W, strain sac3, stronger effect = lower value 1.06 | locus YDR334W, strain swr1, stronger effect = lower value 1.03 | locus YDR392W, strain spt3, stronger effect = lower value 0.803 | locus YEL061C, strain CIN8 (second series), stronger effect = lower value 0.997 | locus YER111C, strain swi4, stronger effect = lower value 0.987 | locus YGL167C, strain pmr1, stronger effect = lower value 1.03 | locus YGL240W, strain doc1, stronger effect = lower value 1.06 | locus YHR030C, strain SLT2, stronger effect = lower value 0.967 | locus YHR079C, strain IRE1, stronger effect = lower value 0.89 | locus YJL095W, strain BCK1, stronger effect = lower value 0.935 | locus YJL115W, strain asf1, stronger effect = lower value 0.987 | locus YJL154C, strain vps35, stronger effect = lower value 0.97 | locus YJR066W, strain TOR1, stronger effect = lower value 0.851 | locus YLR113W, strain HOG1, stronger effect = lower value 0.961 | locus YLR262C, strain YPT6 (second series), stronger effect = lower value 0.891 | locus YLR357W, strain rsc2, stronger effect = lower value 1.09 | locus YMR125W, strain sto1, stronger effect = lower value 0.892 | locus YNL183C, strain NPR1, stronger effect = lower value 0.875 | locus YNL322C, strain KRE1 (second series), stronger effect = lower value 1 | locus YNR049C, strain mso1, stronger effect = lower value 1 | locus YOR231W, strain MKK1, stronger effect = lower value 0.901 | locus YPL256C, strain CLN2, stronger effect = lower value 1.03
active: locus YAL021C, strain ccr4, stronger effect = lower value 0.749 | locus YAL026C, strain drs2, stronger effect = lower value 0.607 | locus YAL030W, strain snc1, stronger effect = lower value 0.63 | locus YBL061C, strain skt5, stronger effect = lower value 0.745 | locus YBR009C, strain hhf1, stronger effect = lower value 0.353 | locus YBR023C, strain chs3, stronger effect = lower value 0.721 | locus YBR231C, strain swc5, stronger effect = lower value 0.702 | locus YBR279W, strain paf1, stronger effect = lower value 0.51 | locus YCL011C, strain gbp2, stronger effect = lower value 0.447 | locus YCL016C, strain dcc1, stronger effect = lower value 0.462 | locus YCL061C, strain MRC1, stronger effect = lower value 0.846 | locus YCL069W, strain vba3, stronger effect = lower value 0.834 | locus YCR088W, strain abp1, stronger effect = lower value 0.695 | locus YDL040C, strain nat1, stronger effect = lower value 0.779 | locus YDR069C, strain doa4, stronger effect = lower value 0.696 | locus YDR195W, strain ref2 0.823 | locus YDR297W, strain sur2, stronger effect = lower value 0.705 | locus YDR335W, strain msn5, stronger effect = lower value 0.907 | locus YEL003W, strain gim4, stronger effect = lower value 0.534 | locus YEL037C, strain rad23, stronger effect = lower value 0.785 | locus YER015W, strain faa2, stronger effect = lower value 0.641 | locus YER016W, strain bim1, stronger effect = lower value 0.679 | locus YER155C, strain BEM2 (second series), stronger effect = lower value 0.856 | locus YFR010W, strain ubp6, stronger effect = lower value 0.683 | locus YGL173C, strain kem1, stronger effect = lower value 0.677 | locus YGL227W, strain vid30, stronger effect = lower value 0.754 | locus YGL253W, strain hxk2, stronger effect = lower value 0.761 | locus YHR013C, strain ard1, stronger effect = lower value 0.747 | locus YHR027C, strain rpn1, stronger effect = lower value 0.618 | locus YHR142W, strain chs7, stronger effect = lower value 0.801 | locus YJL092W, strain hpr5, stronger effect = lower value 0.803 | locus YJL095W, strain BCK1 (second series), stronger effect = lower value 0.785 | locus YJL129C, strain trk1, stronger effect = lower value 0.648 | locus YJL164C, strain tpk1, stronger effect = lower value 0.379 | locus YJL166W, strain qcr8, stronger effect = lower value 0.583 | locus YJL187C, strain SWE1, stronger effect = lower value 0.846 | locus YKL160W, strain elf1, stronger effect = lower value 0.733 | locus YKR026C, strain gcn3, stronger effect = lower value 0.864 | locus YKR091W, strain srl3, stronger effect = lower value 0.875 | locus YLL001W, strain dnm1, stronger effect = lower value 0.662 | locus YLL026W, stronger effect = lower value 0.508 | locus YLL041C, strain sdh2, stronger effect = lower value 0.863 | locus YLR027C, strain aat2, stronger effect = lower value 0.481 | locus YLR221C, strain rsa3, stronger effect = lower value 0.541 | locus YLR258W, strain gsy2, stronger effect = lower value 0.529 | locus YLR320W, strain mms22, stronger effect = lower value 0.742 | locus YLR342W, strain FKS1, stronger effect = lower value 0.866 | locus YLR370C, strain arc18, stronger effect = lower value 0.704 | locus YLR384C, strain iki3, stronger effect = lower value 0.85 | locus YML120C, strain ndi1, stronger effect = lower value 0.252 | locus YMR058W, strain fet3, stronger effect = lower value 0.587 | locus YMR129W, stronger effect = lower value 0.659 | locus YMR205C, strain PFK2, stronger effect = lower value 0.751 | locus YMR231W, strain pep5, stronger effect = lower value 0.883 | locus YNL071W, strain lat1, stronger effect = lower value 0.909 | locus YNL209W, strain ssb2, stronger effect = lower value 0.53 | locus YNL248C, strain rpa49, stronger effect = lower value 0.827 | locus YOR001W, strain rrp6, stronger effect = lower value 0.365 | locus YOR070C, strain gyp1, stronger effect = lower value 0.607 | locus YOR080W, strain dia2, stronger effect = lower value 0.876 | locus YOR083W, strain WHI5, stronger effect = lower value 0.58 | locus YOR106W, strain vam3, stronger effect = lower value 0.489 | locus YOR265W, strain rbl2, stronger effect = lower value 0.61 | locus YOR270C, strain vph1, stronger effect = lower value 0.707 | locus YOR290C, strain snf2, stronger effect = lower value 0.441 | locus YPL051W, strain arl3, stronger effect = lower value 0.653 | locus YPL078C, strain atp4, stronger effect = lower value 0.813 | locus YPL106C, strain sse1, stronger effect = lower value 0.719 | locus YPL240C, strain hsp82, stronger effect = lower value 0.623

— PubChem BioAssay AID1159580 (chemical genetic matrix, 2015)
